Records with an inconclusive call do not appear. Entries that show only a call come without a potency. The source made the active and inactive calls. Unless noted, the call rests on the fitted dose curve; in most records, active means well fitted curve in the direction sought with a large enough effect in the repeat runs; inconclusive means weak or mixed curves; inactive means no such curve, though single readings can be large; an effect the other way counts as inactive or inconclusive.
Experiments:
[1] = qHTS assay for small molecule agonists of the p53 signaling pathway (AID 651631; calls by dose curve; further: nearly all actives have a fitted effect of over 15% in size; further: potency means the concentration at half of the fitted maximal effect)
Method in brief: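 Agonist mode screen using a stably integrated beta-lactamase gene under p53 response elements in HCT-116 cells. Compound exposure lasts 16 h at 37 °C; fluorescence intensity is measured following 2 h FRET substrate loading.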

[2] = qHTS assay for small molecules that induce genotoxicity in human embryonic kidney cells expressing luciferase-tagged ATAD5 (AID 651632); further: nearly all actives have a fitted effect of over 15% in size; further: potency means the concentration at half of the fitted maximal effect
Method in brief: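 Quantitative HTS in HEK293T expressing luciferase-tagged ATAD5, whose levels rise upon DNA damage. Exposure ran 16 hr at 37C and 5% CO2, with luminescence read 30 min after Amplite addition at room temperature.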

[3] = qHTS assay for small molecule agonists of the p53 signaling pathway - cell viability (AID 651633; calls by dose curve; further: nearly all actives have a fitted effect of over 30% in size; further: potency means the concentration at half of the fitted maximal effect)
Method in brief: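 p53RE-bla cells were treated with compound for 16 hours at 37 C. Cytotoxicity was then measured as CellTiter-Glo luminescence after 30 min at room temperature.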

[4] = qHTS assay for small molecule disruptors of the mitochondrial membrane potential - cell viability (AID 720634; calls by dose curve; further: nearly all actives have a fitted effect of over 20% in size; further: potency means the concentration at half of the fitted maximal effect)
Method in brief: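 ATP-based luminescent viability readout (CellTiter-Glo, 30 min, room temperature) in HepG2 cells multiplexed with the m-MPI membrane potential dye; compound exposure lasted 1 hr at 37 C.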

[5] = qHTS assay for small molecule disruptors of the mitochondrial membrane potential (AID 720635); further: potency means the concentration at half of the fitted maximal effect
Method in brief: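 HepG2 cells exposed to compound 1 hr at 37C, then Mito-MPS dye 30 min. Ratio read of aggregate (540/590 nm) versus monomer (490/535 nm) fluorescence.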

[6] = qHTS assay to test for compound auto fluorescence at 590 nm (red) in HepG2 cells (AID 720674)
Method in brief: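 Fluorescence at 590 nm emission following 540 nm excitation was recorded from HepG2 wells one hour after compound transfer, with DMSO-only wells as vehicle and Rose Bengal sodium equivalency as the scale.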

[7] = qHTS assay to test for compound auto fluorescence at 535 nm (green) in HepG2 cells (AID 720675)
[8] = qHTS assay to test for compound auto fluorescence at 460 nm (blue) in HEK293 cells (AID 720678)
Method in brief: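 HEK293 cells (2,000/well, medium with 10% dialyzed FBS) attached 4-5 hr, then exposed to compound overnight at 37C, 5% CO2. Blue fluorescence read at 405/460 nm, with triamterene as reference fluorophore.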

[9] = qHTS assay to test for compound auto fluorescence at 590 nm (red) in HEK293 cells (AID 720679)
Method in brief: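 HEK293 cells (2,000/well, 10% dialyzed FBS) attached 4-5 hr, then dosed with compound or DMSO and incubated overnight at 37C, 5% CO2. Red fluorescence read at 540/590 nm, Rose Bengal sodium as reference fluorophore.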

[10] = qHTS assay for small molecules that induce genotoxicity in human embryonic kidney cells expressing luciferase-tagged ATAD5 - cell viability (AID 651634; calls by dose curve; further: nearly all actives have a fitted effect of over 25% in size)
Method in brief: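 After 15.5 hr incubation with compound at 37C, 5% CO2, HEK293T ATAD5-luciferase cells received CellTiter-Fluor reagent; fluorescence intensity was quantified following 30 min at 37C.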

## C=C1c2cccc(O)c2C(O)=C2C(=O)[C@]3(O)C(O)=C(C(N)=O)C(=O)[C@@H](N(C)C)[C@@H]3[C@@H](O)[C@H]12
[1]
  Potency: inactive
[2]
  Potency: inactive
[3]
  Potency: inactive
[4]
  Potency: inactive
[5]
  Potency: inactive
[6]
  fluorescence, relative to Rose Bengal: -0.284% [at 18.6 µM] (inactive)
[7]
  fluorescence, % of fluorescein control: -0.0181% [at 18.6 µM] (inactive)
[8]
  fluorescence, % of triamterene: 1.67% [at 18.6 µM] (inactive)
[9]
  fluorescence, % of fluorescent control: 0.604% [at 18.6 µM] (inactive)

## CC(C)=CCC1C(=O)N(c2ccccc2)N(c2ccccc2)C1=O
[1]
  Potency: 15 µM (active)
[2]
  Potency: inactive
[3]
  Potency: 21.1 µM (active)
[4]
  Potency: inactive
[6]
  outcome: inactive
[7]
  outcome: inactive
[8]
  Potency: inactive
[9]
  outcome: inactive

## CC1(C)[C@@H](OC(=O)CCC(=O)O)CC[C@]2(C)[C@H]3C(=O)C=C4[C@@H]5C[C@@](C)(C(=O)O)CC[C@]5(C)CC[C@@]4(C)[C@]3(C)CC[C@@H]12
[1]
  Potency: inactive
[2]
  Potency: inactive
[3]
  Potency: inactive
[4]
  Potency: inactive
[5]
  Potency: inactive
[6]
  fluorescence, relative to Rose Bengal: -0.342% [at 18.6 µM] (inactive)
[7]
  fluorescence, % of fluorescein control: -0.0594% [at 18.6 µM] (inactive)
[8]
  fluorescence, % of triamterene: 0.0377% [at 18.6 µM] (inactive)
[9]
  fluorescence, % of fluorescent control: 0.163% [at 18.6 µM] (inactive)

## CN1C(=O)N(c2ccccc2Br)Cc2cnc(Nc3ccc4c(c3)OCC(CO)O4)nc21 (configuration not stated)
[1]
  Potency: 19.3 µM (active)
[2]
  Potency: inactive
[4]
  Potency: 48.6 µM (active)
[5]
  Potency: 24.3 µM (active)
[6]
  outcome: inactive
[7]
  outcome: inactive
[8]
  Potency: inactive
[9]
  outcome: inactive

## CC(O)c1ccccc1 (configuration not stated)
[1]
  Potency: inactive
[2]
  Potency: inactive
[3]
  Potency: inactive
[6]
  outcome: inactive
[7]
  outcome: inactive
[8]
  Potency: inactive
[9]
  outcome: inactive

## CC(C)C(O)(c1ccc(OC(F)(F)F)cc1)c1cncnc1 (configuration not stated)
[1]
  Potency: inactive
[3]
  Potency: inactive
[10]
  Potency: inactive
[4]
  Potency: inactive
[6]
  outcome: inactive
[7]
  outcome: inactive
[8]
  Potency: inactive
[9]
  outcome: inactive

## c1cc(N(CC2CO2)CC2CO2)ccc1Cc1ccc(N(CC2CO2)CC2CO2)cc1 (configuration not stated)
[1]
  Potency: 24.3 µM (active)
[2]
  Potency: 15.4 µM (active)
[3]
  Potency: inactive
[4]
  Potency: 48.6 µM (active)
[5]
  Potency: 27.3 µM (active)
[6]
  outcome: inactive
[7]
  outcome: inactive
[8]
  Potency: inactive
[9]
  outcome: inactive

## CN1CCCN=C1COC(=O)C(O)(c1ccccc1)C1CCCCC1 (configuration not stated)
[1]
  Potency: inactive
[2]
  Potency: inactive
[3]
  Potency: inactive
[6]
  outcome: inactive
[7]
  outcome: inactive
[8]
  Potency: inactive
[9]
  outcome: inactive

## CCCCCCNC(=O)n1cc(F)c(=O)[nH]c1=O
[1]
  Potency: 1.5 µM (active)
[3]
  Potency: 0.668 µM (active)
[10]
  Potency: inactive
[4]
  Potency: inactive
[6]
  outcome: inactive
[7]
  outcome: inactive
[8]
  Potency: inactive
[9]
  outcome: inactive

## Cc1cccc(N(C)C(=S)Oc2ccc3c(c2)CCC3)c1
[1]
  Potency: inactive
[2]
  Potency: inactive
[3]
  Potency: inactive
[10]
  Potency: inactive
[6]
  outcome: inactive
[8]
  Potency: inactive
[9]
  outcome: inactive

## CC(C)C=O
[1]
  Potency: inactive
[3]
  Potency: inactive
[5]
  Potency: inactive
[6]
  outcome: inactive
[7]
  outcome: inactive
[8]
  Potency: inactive
[9]
  outcome: inactive

## C/C=C(/C(=C/C)c1ccc(O)cc1)c1ccc(O)cc1
[1]
  Potency: 3.2 µM (active)
[2]
  Potency: inactive
[10]
  Potency: inactive
[4]
  Potency: inactive
[5]
  Potency: 9.02 µM (active)
[7]
  fluorescence, % of fluorescein control: 0.154% [at 18.6 µM] (inactive)
[8]
  fluorescence, % of triamterene: 0.118% [at 18.6 µM] (inactive)
[9]
  fluorescence, % of fluorescent control: 0.023% [at 18.6 µM] (inactive)

## Oc1cccc(O)c1O
[1]
  Potency: inactive
[2]
  Potency: inactive
[3]
  Potency: inactive
[4]
  Potency: inactive
[8]
  Potency: inactive
[9]
  outcome: inactive

## Cc1ccccc1S
[2]
  Potency: inactive
[3]
  Potency: inactive
[10]
  Potency: inactive
[4]
  Potency: inactive
[5]
  Potency: inactive
[6]
  outcome: inactive
[8]
  Potency: inactive
[9]
  outcome: inactive

## c1ccc(C[n+]2cccc3ccccc32)cc1
[2]
  Potency: inactive
[3]
  Potency: inactive
[10]
  Potency: inactive
[4]
  Potency: inactive
[6]
  outcome: inactive
[7]
  outcome: inactive
[8]
  Potency: inactive
[9]
  outcome: inactive

## O=c1cc(-c2ccccc2)oc2cc(O)cc(O)c12
[2]
  Potency: inactive
[3]
  Potency: inactive
[10]
  Potency: inactive
[4]
  Potency: 30.6 µM (active)
[5]
  Potency: 3.86 µM (active)
[6]
  outcome: inactive
[8]
  Potency: inactive
[9]
  outcome: inactive

## O=C(OCC(O)CO)c1ccccc1Nc1ccnc2cc(Cl)ccc12 (configuration not stated)
[2]
  Potency: inactive
[3]
  Potency: inactive
[10]
  Potency: inactive
[4]
  Potency: inactive
[6]
  fluorescence, relative to Rose Bengal: 0.0018% [at 18.6 µM] (inactive)
[7]
  fluorescence, % of fluorescein control: 0.0219% [at 18.6 µM] (inactive)
[8]
  fluorescence, % of triamterene: 0.52% [at 18.6 µM] (inactive)
[9]
  fluorescence, % of fluorescent control: -0.0042% [at 18.6 µM] (inactive)

## CCCCN1CCCC1C(=O)Nc1c(C)cc(C)cc1C (configuration not stated)
[2]
  Potency: inactive
[3]
  Potency: inactive
[10]
  Potency: inactive
[4]
  Potency: inactive
[6]
  outcome: inactive
[7]
  outcome: inactive
[8]
  Potency: inactive
[9]
  outcome: inactive

## O=C(O)CCCCCCCCCCCBr
[2]
  Potency: inactive
[3]
  Potency: inactive
[10]
  Potency: inactive
[4]
  Potency: inactive
[6]
  outcome: inactive
[7]
  outcome: inactive
[8]
  Potency: inactive
[9]
  outcome: inactive

## COc1ncnc(NS(=O)(=O)c2ccc(N)cc2)c1OC
[2]
  Potency: inactive
[3]
  Potency: inactive
[10]
  Potency: inactive
[4]
  Potency: inactive
[5]
  Potency: inactive
[6]
  outcome: inactive
[7]
  outcome: inactive
[8]
  Potency: inactive
[9]
  outcome: inactive

## C=CC(C)(CCC=C(C)C)OC(=O)CC(C)C (configuration not stated)
[2]
  Potency: inactive
[3]
  Potency: inactive
[10]
  Potency: inactive
[4]
  Potency: inactive
[5]
  Potency: inactive
[6]
  outcome: inactive
[7]
  outcome: inactive
[8]
  Potency: inactive
[9]
  outcome: inactive

— PubChem BioAssay (Tox21)
